Reference: PubChem BioAssay
The source made the active and inactive calls. Unless noted, the rule behind the calls is not given here.

Experiments:
[1] = A549 cell viability effects, profiling panel, calcein-AM fluorescence, 48 h, basal (AID 1162); conditions: higher = more signal; note: test concentration not given here
[2] = adipocyte viability effects, profiling panel, cell-based, 3T3-L1 adipocytes, calcein-AM fluorescence, 48 h, basal (AID 1163); conditions: 3T3-L1 adipocytes viability, higher = more signal; note: test concentration not given here
[3] = HepG2 cell viability effects, profiling panel, calcein-AM fluorescence, 48 h, basal (AID 1164); conditions: higher = more signal; note: test concentration not given here
[4] = MM1S cell viability effects, profiling panel, calcein-AM fluorescence, 48 h, basal (AID 1165); conditions: higher = more signal;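 note: viability of MM1S multiple myeloma cells under basal unstimulated conditions; test concentration not given here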
[5] = basal RPMI8226 viability, no added stimulus, profiling panel, cell-based, calcein-AM fluorescence, 48 h, PK04 Diversity Set (AID 1166); conditions: RPMI8226 myeloma viability, higher = more signal;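 note: cells grown under basal conditions without added stimulus; test concentration not given here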
[6] = basal HepG2 mitochondrial membrane potential changes, profiling panel, cell-based, JC-1 fluorescence, 24 h, 100 nL compound (AID 1167); conditions: higher = more signal; note: test concentration not given here
[7] = basal 3T3-L1 adipocyte mitochondrial potential changes, profiling panel, cell-based, JC-1 fluorescence, 3T3-L1 adipocytes, 24 h, 100 nL compound (AID 1168); conditions: JC-1 mitochondrial fluorescence, higher = more signal, called active from +8 up or from −8 down; note: test concentration not given here
[8] = basal RPMI8226 mitochondrial membrane potential changes, profiling panel, cell-based, JC-1 fluorescence, 24 h, 100 nL compound (AID 1169); conditions: RPMI8226 myeloma, JC-1 mitochondrial potential fluorescence, higher = more signal; note: test concentration not given here
[9] = basal MM1S mitochondrial membrane potential changes, profiling panel, cell-based, JC-1 fluorescence, 24 h, 100 nL compound (AID 1170); conditions: higher = more signal; note: test concentration not given here
[10] = A549 lung cancer cell viability effects, profiling panel, resazurin fluorescence, 24 h, PK04 Diversity Set (AID 1171); conditions: higher = more signal, called active from +8 up or from −8 down; note: test concentration not given here
[11] = HepG2 liver cancer cell viability effects, profiling panel, resazurin fluorescence, 24 h, PK04 Diversity Set (AID 1172); conditions: higher = more signal; note: test concentration not given here
[12] = basal S. cerevisiae growth modulation, no modifier, primary screen, OD600, strain BY4716, 24 h, basal condition (AID 1173); conditions: OD600, 24 h, higher = more signal, called active from +8 up or from −8 down
[13] = MM1S myeloma cell viability, profiling panel, resazurin fluorescence, basal, 24 h, PK04 Diversity Set (AID 1174); conditions: higher = more signal, called active from +8 up or from −8 down;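 note: MM1S multiple myeloma cell line; test concentration not given here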
[14] = molecular target: Dihydroorotate dehydrogenase (quinone), mitochondrial (Plasmodium falciparum (isolate 3D7)) (UniProt Q08210); experiment: PfDHODH enzyme inhibitors, primary screen, biochemical, C-terminal His tag, absorbance 600 nm (AID 1175); conditions: DCIP absorbance 600 nm, higher = more signal, called active from +8 up or from −8 down;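 note: recombinant parasite enzyme with a five histidine tag at its C terminus; test concentration not given here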
[15] = P. aeruginosa biofilm formation inhibitors, primary screen, strain PAO1, LB-PBS medium, absorbance 600 nm (AID 1176); note: test concentration not given here; conditions: P. aeruginosa PAO1 growth/biofilm, A600, 12 h; higher = more signal
[16] = S. cerevisiae RM11-1a growth modifiers, primary screen, strain RM11-1a, OD600, basal, 24 h (AID 1177); conditions: OD600, 24 h, higher = more signal, called active from +8 up or from −8 down;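 note: cultures grown under basal conditions with no added stressor; test concentration not given here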
[17] = E. coli acrAB mutant growth effects, primary screen, E. coli filamentation inducers, strain DRC39, OD650, 24 h (AID 1178); conditions: higher = more signal, called active from +8 up or from −8 down;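 note: growth measured as culture turbidity by optical density at 650 nm; test concentration not given here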
[18] = E. coli acrAB mutant growth effects, primary screen, E. coli filamentation inducers, strain DRC39, OD650, 48 h (AID 1179);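 note: screen aims at cell division blockers that make cells filament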; conditions: E. coli DRC39 delta-acrAB growth, higher = more signal, called active from +8 up or from −8 down
[19] = RPMI8226 myeloma cell viability, profiling panel, resazurin fluorescence, basal, 24 h, PK04 Diversity Set (AID 1180); conditions: higher = more signal;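 note: RPMI8826 multiple myeloma cell line at 5000 cells per well; test concentration not given here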
[20] = molecular target: E3 ubiquitin-protein ligase XIAP (Homo sapiens) (UniProt P98170); experiment: XIAP binders, primary screen, biophysical, small-molecule microarray, fluorescence 635 nm (AID 1181); conditions: small-molecule microarray binding, higher = more signal;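 note: score merges 667 nm emission and signal to noise over triplicate slides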
Chain of E3 ubiquitin-protein ligase XIAP (Homo sapiens) (P98170 whole entry, looked up): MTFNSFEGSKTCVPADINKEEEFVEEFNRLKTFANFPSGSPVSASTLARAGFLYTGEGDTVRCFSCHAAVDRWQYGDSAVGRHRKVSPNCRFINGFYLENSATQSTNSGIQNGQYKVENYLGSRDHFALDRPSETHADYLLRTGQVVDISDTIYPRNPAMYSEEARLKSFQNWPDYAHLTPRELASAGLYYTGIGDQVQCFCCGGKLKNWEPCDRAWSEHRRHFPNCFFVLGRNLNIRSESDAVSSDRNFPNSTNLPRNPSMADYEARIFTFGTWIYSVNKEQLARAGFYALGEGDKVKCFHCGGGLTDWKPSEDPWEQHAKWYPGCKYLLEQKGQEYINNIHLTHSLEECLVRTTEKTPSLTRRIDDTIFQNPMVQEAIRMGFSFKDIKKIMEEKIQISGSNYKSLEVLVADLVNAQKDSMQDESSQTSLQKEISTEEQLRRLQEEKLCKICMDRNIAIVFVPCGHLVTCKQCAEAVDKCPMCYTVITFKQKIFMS

Chain of Dihydroorotate dehydrogenase (quinone), mitochondrial (Plasmodium falciparum (isolate 3D7)) (Q08210 whole entry, looked up): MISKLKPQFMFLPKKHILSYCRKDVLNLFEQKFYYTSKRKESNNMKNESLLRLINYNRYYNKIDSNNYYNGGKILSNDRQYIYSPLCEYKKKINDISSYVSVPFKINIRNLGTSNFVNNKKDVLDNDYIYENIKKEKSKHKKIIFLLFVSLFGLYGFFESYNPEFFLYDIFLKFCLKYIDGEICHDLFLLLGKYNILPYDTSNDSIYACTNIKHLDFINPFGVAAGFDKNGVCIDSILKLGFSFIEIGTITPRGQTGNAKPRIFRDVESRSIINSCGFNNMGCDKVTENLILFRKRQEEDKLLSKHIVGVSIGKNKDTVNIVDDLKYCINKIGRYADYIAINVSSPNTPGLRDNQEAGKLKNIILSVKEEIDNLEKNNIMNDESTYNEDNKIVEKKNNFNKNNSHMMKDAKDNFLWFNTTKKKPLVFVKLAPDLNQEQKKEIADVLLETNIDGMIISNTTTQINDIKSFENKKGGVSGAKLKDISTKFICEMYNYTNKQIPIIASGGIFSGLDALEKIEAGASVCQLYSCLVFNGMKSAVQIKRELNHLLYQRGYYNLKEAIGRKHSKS

SMILES | z-score [1] | z-score [2] | z-score [3] | z-score [4] | z-score [5] | z-score [6] | z-score [7] | z-score [8] | z-score [9] | z-score [10] | z-score [11] | z-score [12] | z-score [13] | composite z-score [14] | z-score [15] | z-score [16] | z-score [17] | z-score [18] | z-score [19] | composite z-score [20]
C=CCN1C(=O)[C@]2(O[C@H](CCO)[C@@H]([Si](C)(C)c3ccc(OC)cc3)[C@@H]2C)c2cc(N3C(=O)COc4ccccc43)ccc21 | -3.84 | 1.76 | -4.67 | -2.7 | -4.36 | -2.14 | 0.707 (inactive) | -1.06 | -2.25 | -5.62 (inactive) | -5.79 | 0.346 (inactive) | -8.88 (active) | 0.828 (inactive) | -0.34 (inactive) | 2.96 (inactive) | 1.55 (inactive) | 0.68 (inactive) | -6.28 | 0.0356
CS(=O)(=O)CCOC(=O)C1=CC(CCCO)=CC(C2CC2)N(Cc2cccc(OC(F)(F)F)c2)C=C1C(=O)OCCS(C)(=O)=O (stereo not given) | 0.78 | 0.751 | 0.572 | -2.98 | -1.18 | 1.92 | -0.374 (inactive) | -0.34 | -0.0798 | 0.538 (inactive) | 0.0407 | -2.55 (inactive) | 0.0932 (inactive) | -0.0527 (inactive) | 0.342 (inactive) | 0.416 (inactive) | 0.9 (inactive) | 0.241 (inactive) | 0.329 | 0.0363
CCCCNC(=O)c1ccc(C#C[Si](C(C)C)(C(C)C)C(C)C)c(OC(C)=O)c1 | -0.487 | 0.95 | -2.45 | -2.22 | -4.09 | -2.34 | -0.281 (inactive) | -1.1 | -1.04 | -0.363 (inactive) | 0.236 | -0.152 (inactive) | 0.219 (inactive) | -1.29 (inactive) | -0.623 (inactive) | 0.0679 (inactive) | 0.119 (inactive) | -0.0634 (inactive) | 0.234 | -0.165
O=C1C2C=CC(C(O)c3ccc4c(c3)OCO4)N(Nc3ccccc3)C2C(=O)N1c1ccccc1 (stereo not given) | -0.587 | -0.756 | -0.634 | -0.427 | 0.0871 | -1.47 | -1.19 (inactive) | 0.558 | -0.636 | 0.773 (inactive) | -0.0551 | 0.939 (inactive) | -0.793 (inactive) | 0.0433 (inactive) | 0.338 (inactive) | 0.581 (inactive) | -0.0005 (inactive) | -0.387 (inactive) | -0.827 | -0.0524
Cc1ccc(C(C)CC(O)C2C=CC3C(=O)N(c4ccccc4)C(=O)C3N2Nc2ccc(C#N)cc2)o1 (stereo not given) | 0.491 | -0.0968 | 0.459 | -3.7 | -0.355 | 0.175 | -0.155 (inactive) | -1.05 | -1.2 | -1.17 (inactive) | -0.793 | -17.1 (active) | -3.76 (inactive) | -1.79 (inactive) | 0.0616 (inactive) | -20.8 (active) | 0.431 (inactive) | 1.14 (inactive) | -5.62 | 0.0204
C=CC1c2cc(O)c(OC)cc2CCN1Cc1ccc([N+](=O)[O-])o1 (stereo not given) | 0.654 | -0.187 | -0.143 | -0.429 | 0.413 | -0.22 | 0.362 (inactive) | -0.0931 | 0.877 | 0.0283 (inactive) | -0.362 | 0.193 (inactive) | 0.336 (inactive) | 0.294 (inactive) | -1.03 (inactive) | 1.11 (inactive) | 0.148 (inactive) | -0.217 (inactive) | 0.685 | 0.188
CC(C)C[C@@H]1NC(=O)[C@@H]2C[C@H](C(=O)NCCCCCC[N+](C)(C)C)[C@H](c3cccc(OCCO)c3)N2C1=O | -0.895 | 0.137 | -1.16 | -0.131 | -0.585 | -1.48 | 0.229 (inactive) | 0.108 | 0.0386 | -0.483 (inactive) | -0.482 | 0.62 (inactive) | -0.384 (inactive) | -0.317 (inactive) | 0.683 (inactive) | -0.0613 (inactive) | -0.466 (inactive) | -1.15 (inactive) | -0.899 | -0.227
COCCOC(=O)N1C(=O)[C@@]2(c3cc(C#CCNC(N)=O)ccc31)[C@H](c1ccc(O)cc1)N1[C@H](c3ccccc3)[C@H](c3ccccc3)OC(=O)[C@H]1[C@@H]2C(=O)N1CCN(c2ncccn2)CC1 | -0.652 | -0.901 | 0.527 | -0.0396 | -1.05 | -2.34 | 0.703 (inactive) | -0.322 | -1.14 | -0.163 (inactive) | 0.392 | 2.72 (inactive) | -0.441 (inactive) | -0.265 (inactive) | 2.81 (inactive) | 3.03 (inactive) | -0.123 (inactive) | 0.0896 (inactive) | -0.0784 | -0.205
CCCNC(=O)[C@@]1(C)c2ccccc2C(=O)N(Cc2ccccc2)[C@H]1c1ccc(CO)cc1 | -0.0623 | 0.47 | 1.03 | -0.542 | 0.485 | 4.13 | -0.0853 (inactive) | -0.415 | 1.14 | 1.47 (inactive) | -0.0367 | -0.312 (inactive) | 0.435 (inactive) | -0.0373 (inactive) | -0.0065 (inactive) | -0.637 (inactive) | 0.503 (inactive) | -0.105 (inactive) | 1.67 | -0.0701
